Measured values: PubChem BioAssay AID504727 (Broad Institute, 2011)
“And” between values parts separate entries of the source, which are not always exact repeats. Identical values can stand only once. The source made the active and inactive calls.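 Rule for the calls: active = fitted half-maximal concentration AC50 at or below ten times the highest valid tested dose, with signal falling as DNA is displaced (actives reach about 34 µM in these data); inconclusive = flat fit at moderate signal loss, or poor fit quality; inactive = the rest, including signal rising instead of falling.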

Assay: DNA intercalators displacing acridine orange, dose response, artefact control for KSHV LANA DNA-binding inhibitor project, biochemical, fluorescence polarization, cherry-picked samples, set 2 (AID 504727)
Settings: AC50: Acridine orange-DNA displacement; series mostly up to 35 µM

Compound | AC50
Cc1nnc(NC(=O)CN2C(=O)NC3(CCCC3)C2=O)s1 | inactive
CN(c1ccc(OCC(=O)OCC(=O)c2c(N)n(C)c(=O)n(C)c2=O)cc1)S(=O)(=O)c1ccc2ccccc2c1 | inactive
CCOc1ccc(S(=O)(=O)N(C)c2ccc(OCC(=O)NC3=NCCS3)cc2)cc1 | inactive
CC(C)N(C(=S)Nc1cccnc1)c1ccccc1 | inactive
Cc1ccc(C(CC(=O)N2CCCCC2)c2ccccc2)c(O)c1C (stereo not drawn) | inactive
O=C(O)C1(c2ccccc2)CCN(S(=O)(=O)c2ccc(Cl)s2)CC1 | inactive
CC(C)C(C(=O)O)N1C(=O)/C(=C/C=C/c2ccco2)SC1=S (stereo not drawn) | inactive
O=C(OCC(=O)N1N=C(c2ccc(Cl)cc2)CC1c1ccco1)c1cccnc1 (stereo not drawn) | inactive
Nc1c(C(=O)Nc2ccccc2F)sc2nc(Cc3ccccc3)cc(C(F)(F)F)c12 | 20.2 µM (active)
COc1ccc(NC(=O)COC(=O)c2c(-c3ccccc3)noc2C)cc1 | inactive
CC(C)=C[C@@H]1C[C@H](C)[C@H]2CC[C@H](C)c3c(O[C@@H]4O[C@@H](C)[C@@H](O)[C@@H](O)[C@@H]4O)c(O)c(C)c1c32 | inactive
COc1cc(OC)cc(C(=O)NC2CC3CCC(C2)N3C)c1 (stereo not drawn) | inactive
Nc1ccccc1C(=O)N1O[C@@H]2C=C[C@H]1CC2 | inactive
C[n+]1c2cc(N)ccc2cc2ccc(N)cc21 | 1.66 µM (active) and 2.31 µM (active)
CCOC(=O)CN1NC2(CCCCCC2)NC1=S | inactive
O=C1c2c(O)ccc(O)c2C(=O)c2c(NCCNCCO)ccc(NCCNCCO)c21 | 1.34 µM (active) and 2.32 µM (active)
COc1ccc(-c2nc(C(=O)O)cs2)cc1OC | inactive
O=c1c2c(nc3cc(-c4ccc(F)cc4)[nH]n13)CCC2 | inactive
CCOC(=O)c1ccccc1Nc1cc(C)nc2nc(C)nn12 | inactive

Compound | AC50
Nc1ccc(-c2nc3ccc(C(=O)O)cc3s2)cc1 | inactive
COc1ccc(OCC(=O)N2CCN(c3cccc(C(F)(F)F)c3)CC2)cc1 | inactive
CN(Cc1cnc2nc(N)nc(N)c2n1)c1ccc(C(=O)NC(CCC(=O)O)C(=O)O)cc1 (stereo not drawn) | inactive
Cc1ccc(NC(=O)CN2C(=O)N/C(=C/c3cccn3-c3ccc(C(=O)O)cc3)C2=O)cc1 | inactive
C=CCOC(=O)C1=C[C@H](c2csc3ccccc23)C[C@H](OCc2ccc(CO)cc2)O1 | inactive
O=C(O)c1ccccc1NS(=O)(=O)c1ccc(N/N=C/c2ccc(O)c(O)c2)c([N+](=O)[O-])c1 | inactive
COc1cccc2c1C(=O)c1c(O)c3c(c(O)c1C2=O)C[C@@](O)(C(=O)CO)C[C@@H]3O[C@H]1C[C@H](N)[C@H](O)[C@H](C)O1 | 2.4 µM (active)
NNC(=O)CC1=NNC(=O)C1 | inactive
CN(N=Nc1ccc([N+](=O)[O-])cc1)c1ccccc1 | 11 µM (active)
COc1ccccc1N1CCN(S(=O)(=O)c2c(C)[nH]c(C)c2C(=O)N2CCCC2)CC1 | inactive
CC(C(=O)Nc1ccc(C(=O)O)c(O)c1)N1C(=O)/C(=C\c2ccco2)SC1=S (stereo not drawn) | inactive
CCCn1c(SCC(=O)NCc2cccs2)nc2c1c(=O)n(C)c(=O)n2C | inactive
CC(=O)c1ccc2c(c1)C1C=CCC1C(C(=O)O)N2 (stereo not drawn) | inactive
C/C(=N/NC(=O)c1cc(O)c(O)c(O)c1)c1ccc([N+](=O)[O-])cc1 | inactive
Cn1cc(C(=O)c2ccc(Cl)cc2Cl)cc1C(=O)N/N=C(\N)COc1ccccc1 | inactive
COc1ccc(S(=O)(=O)N2CCC(C(=O)N3CCCCC3)CC2)cc1 | inactive
CNc1ccc2c3c(cccc13)C(=O)N(C)C2=O | 0.872 µM (active)
CCN(c1ccc(C)cc1C)S(=O)(=O)c1nnc(NC(=O)c2ccco2)s1 | inactive
COc1ccc2c3c(cccc13)C(=O)CC2 | 6.92 µM (active)
